What all share (experiment): qHTS profiling for inhibitors of Plasmodium falciparum proliferation (AID 504749); also: nearly all actives have a fitted effect of over 60% in size
Settings in all cases: P. falciparum in erythrocytes, SYBR Green DNA, 72 h; series mostly up to 28.7 µM
For orientation: qHTS replaces the single test concentration by a dilution series.

One test relates to CP211. A digest of the protocol:
(§1)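 Each compound contacts P. falciparum-infected red blood cells for 72 h at 37 C; lysis buffer (Tris, EDTA, saponin, Triton X, SYBR Green I) is added and fluorescence measured next morning; values normalized to controls.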

In a further test the test system is CP215. In short, it runs like this:
as §1

The test system of the next test is CP238. In short, it runs like this: as §1
Another test deals with CP250. A digest of the protocol:
as §1

The test system of a further test is CP252. In short, it runs like this: as §1
A further test relates to CP256. A digest of the protocol:
as §1

The test system of the next test is CP262. A digest of the protocol: as §1
The subject of the next test is CP265. A digest of the protocol:
as §1

In the next test the test system is CP266. A digest of the protocol: as §1
The test system of another test is CP268. In short, it runs like this: as §1
The test system of a further test is CP269. In short, it runs like this:
as §1

For a further test, the system named is CP291. A digest of the protocol: as §1
The next test deals with CP297. A digest of the protocol:
as §1

The test system of a further test is CP305. In short, it runs like this:
as §1

In a further test the test system is CP315. A digest of the protocol: as §1
The subject of a further test is CP237. In short, it runs like this: as §1
For the next test, the system named is CP260. A digest of the protocol:
as §1

In the next test the test system is CP286. In short, it runs like this: as §1
A further test relates to CP217. A digest of the protocol:
as §1

For the next test, the system named is CP247. In short, it runs like this:
as §1

Inconclusive results are not listed. Calls of active or inactive are those of the source. Calls follow the shape of the dose curve; as a rule, active = well fitted inhibition curve with a large enough effect; inconclusive = small, poorly fitted or top-dose-only effect; inactive = flat fitted curve, though single readings scatter.
Potency is read from the fitted curve at half-maximal effect.

With `Clc1ccc(Nc2nnc(Cc3ccncc3)c3ccccc23)cc1`, the Potency entry in the test on CP211, in the test with CP215, in the test with CP238, with CP250, in the test on CP252 and with CP256 was “inactive” each time. Besides, the Potency entry in the test on CP262, with CP265, in the test on CP268, with CP269, with CP291 and in the test with CP297 was “inactive” throughout. The Potency entry with CP305 and in the test on CP315 was “inactive” throughout. In the test with CP266, the call was inactive.

On to `NC(N)=NC(=O)c1nc(Cl)c(N)nc1N`, for which the Potency result in the test with CP211, in the test with CP252, in the test on CP262, in the test with CP297 and in the test on CP315 was “inactive” throughout. Further, the Potency is 8.91 µM (active) in the test on CP237 and 11.2 µM (active) in the test on CP265. Moreover, in the test on CP266, the result was inactive.

On to `Cc1c(C)c2c(c(C)c1O)CCC(C)(COc1ccc(CC3SC(=O)NC3=O)cc1)O2` (centres undefined), for which the Potency result in the test with CP238, with CP250, with CP252, in the test with CP256, in the test with CP260 and in the test on CP262 was “inactive” each time. Also, the Potency result in the test on CP268, in the test with CP286, with CP291, in the test with CP305 and with CP315 was “inactive” each time. Further, the outcome in the test with CP266 was inactive.

Turning to `CCCCNc1cc(C(=O)O)cc(S(N)(=O)=O)c1Oc1ccccc1`, the Potency entry in the test with CP211, with CP217, in the test with CP237, in the test on CP238, in the test with CP247 and in the test with CP250 was “inactive” each time. Besides, the Potency entry in the test with CP252, in the test on CP256, in the test with CP260, with CP262, in the test on CP265 and with CP268 was “inactive” throughout. The Potency result in the test with CP269, with CP286, in the test with CP291, with CP297, in the test on CP305 and in the test with CP315 was “inactive” throughout. Also, the result in the test with CP266 was inactive.

Consider `Cc1cc2c(C(C)C)c(O)c(O)c(C=O)c2c(O)c1-c1c(C)cc2c(C(C)C)c(O)c(O)c(C=O)c2c1O`, for which the Potency with CP237 was 10 µM (active); in the test on CP247 it was 11.2 µM (active); with CP256 it was 11.2 µM (active); in the test with CP265, 12.6 µM (active).

Regarding `CCOC(=O)C1=C[C@]2(CC)CCCN3CCc4c(n1c1ccccc41)[C@@H]32`, the Potency is 11.2 µM (active) with CP217, 10 µM (active) with CP265, 13.5 µM (active) in the test with CP269 and 13.5 µM (active) with CP297. The Potency result in the test on CP262 is “inactive”.

On to `O=c1n(CCCN2CCN(c3cccc(Cl)c3)CC2)nc2ccccn12`, for which the Potency entry in the test on CP211, in the test with CP217, with CP237, with CP238, in the test with CP247 and in the test on CP250 was “inactive” throughout. The Potency entry in the test with CP252, in the test with CP256, in the test on CP260, in the test on CP265, in the test with CP268 and in the test with CP269 was “inactive” throughout. Besides, the Potency entry in the test with CP286, with CP291, in the test on CP297, with CP305 and with CP315 was “inactive” each time. Besides, the compound was called inactive in the test with CP266.

With `C1COC(NC(C2CC2)C2CC2)=N1`, the Potency result in the test with CP211, in the test with CP262, with CP268, in the test with CP269, with CP286 and in the test on CP297 was “inactive” each time. Also, the Potency result in the test with CP305 and in the test with CP315 was “inactive” in each case. Also, in the test with CP247, the Potency was 11.2 µM (active). The outcome with CP266 was inactive.

For the compound `CCCc1nc2c(C)cc(-c3nc4ccccc4n3C)cc2n1Cc1ccc(-c2ccccc2C(=O)O)cc1`, the results for the Potency in the test on CP237, in the test on CP260 and in the test on CP286 were 4.47 µM (active), 6.31 µM (active) and 11.2 µM (active), respectively. For the same compound, the Potency result in the test with CP250, with CP256, with CP262, in the test with CP305 and in the test on CP315 was “inactive” throughout. For the same compound, the compound was called inactive in the test with CP266.

In the case of `N[C@@H]1CONC1=O`, the Potency entry in the test on CP211, in the test on CP215, with CP217, in the test on CP237, in the test with CP238 and in the test on CP250 was “inactive” in each case. In addition, the Potency entry in the test on CP252, in the test with CP256, with CP260, in the test on CP262, in the test on CP265 and in the test on CP268 was “inactive” in each case. Besides, the Potency entry with CP269, in the test on CP286, in the test with CP291, with CP305 and with CP315 was “inactive” throughout. In addition, in the test on CP266, the compound was called inactive.

As for `CCCc1nn(C)c2c(=O)[nH]c(-c3cc(S(=O)(=O)N4CCN(C)CC4)ccc3OCC)nc12`, the Potency entry in the test with CP211, in the test with CP215, with CP217, in the test on CP238, in the test on CP247 and in the test with CP250 was “inactive” in each case. Besides, the Potency result in the test on CP252, in the test on CP256, in the test on CP260, in the test with CP262, in the test with CP265 and with CP268 was “inactive” throughout. Besides, the Potency result in the test on CP269, in the test with CP286, in the test with CP297, in the test with CP305 and in the test on CP315 was “inactive” in each case. The call in the test on CP266 was inactive.

Consider `CC(c1cc2ccccc2s1)N(O)C(N)=O` (centres undefined), for which the Potency result with CP211, in the test on CP217, in the test with CP237, with CP238, in the test on CP247 and with CP250 was “inactive” in each case. For the same compound, the Potency entry with CP252, in the test on CP256, in the test on CP260, with CP262, in the test with CP265 and in the test on CP268 was “inactive” each time. Moreover, the Potency result in the test on CP269, with CP286, with CP291, in the test with CP297 and in the test on CP305 was “inactive” throughout. In addition, the call with CP266 was inactive.

For the compound `CCOC(=O)N1CCC(=C2c3ccc(Cl)cc3CCc3cccnc32)CC1`, the Potency is 3.98 µM (active) in the test with CP217; 8.91 µM (active) in the test on CP237; 3.55 µM (active) in the test on CP250; 2 µM (active) in the test with CP252; 12.6 µM (active) with CP260; 10 µM (active) in the test on CP265. Moreover, in the test with CP297, the Potency was 13.5 µM (active). In addition, the Potency result in the test with CP238 and in the test on CP262 was “inactive” in each case.

As to `OC(CN1CCC(Cc2ccc(F)cc2)CC1)c1ccc(Cl)cc1` (centres undefined), the Potency entry with CP211, in the test on CP252, in the test on CP262 and with CP315 was “inactive” each time. In addition, the Potency in the test with CP237 was 2.51 µM (active); in the test with CP260, 3.16 µM (active); in the test with CP286, 3.55 µM (active). Besides, in the test with CP266, the compound was classed as inactive.

Take `Cc1ccccc1C(OCCN(C)C)c1ccccc1` (centres undefined): the Potency result in the test with CP250, in the test on CP262, in the test with CP269 and with CP297 was “inactive” each time. In addition, the result in the test on CP266 was inactive.

For `Nc1ccc(S(=O)(=O)Nc2ccnn2-c2ccccc2)cc1`, the Potency result with CP211, in the test with CP217, with CP237, with CP238, with CP247 and in the test on CP250 was “inactive” each time. Also, the Potency result in the test with CP252, with CP256, in the test on CP260, in the test on CP262, in the test with CP265 and in the test on CP268 was “inactive” each time. Besides, the Potency result in the test on CP269, with CP286, in the test with CP291, with CP297, in the test with CP305 and in the test with CP315 was “inactive” each time. For the same compound, the call in the test on CP266 was inactive.

For `CNC[C@H](O)c1cccc(O)c1`, the Potency result in the test on CP211, in the test with CP217, in the test with CP237, in the test on CP238, with CP247 and in the test with CP250 was “inactive” throughout. Moreover, the Potency entry in the test with CP252, with CP256, in the test with CP260, in the test with CP262, in the test on CP265 and in the test with CP268 was “inactive” each time. Further, the Potency result in the test on CP269, in the test with CP286, in the test on CP291, in the test on CP297 and in the test with CP305 was “inactive” throughout. The compound was called inactive in the test on CP266.

Regarding `Cc1oncc1C(=O)Nc1ccc(C(F)(F)F)cc1`, the Potency result in the test on CP211, in the test on CP217, in the test with CP237, in the test with CP238, in the test on CP247 and in the test on CP250 was “inactive” each time. Besides, the Potency result in the test with CP252, with CP256, in the test on CP262, with CP268, in the test on CP269 and in the test with CP286 was “inactive” in each case. For the same compound, the Potency entry in the test on CP291, in the test with CP297, in the test on CP305 and in the test with CP315 was “inactive” throughout. Moreover, in the test with CP266, the call was inactive.

Take `C#Cc1cccc(Nc2ncnc3cc(OCCOC)c(OCCOC)cc23)c1`: the Potency in the test on CP237 is 12.6 µM (active). The Potency result in the test on CP262, with CP265, with CP305 and in the test on CP315 was “inactive” in each case. In addition, in the test on CP266, the result was inactive.

`O=C1CCc2cc(OCCCCc3nnnn3C3CCCCC3)ccc2N1`: the Potency entry with CP211, in the test on CP215, with CP237, in the test with CP260, in the test with CP268 and with CP269 was “inactive” each time. For the same compound, the Potency entry with CP286, in the test on CP291, in the test on CP297, with CP305 and in the test with CP315 was “inactive” in each case. The Potency in the test on CP238 is 3.16 µM (active). In addition, the call with CP266 was inactive.

Turning to `Cn1cnc([N+](=O)[O-])c1Sc1ncnc2nc[nH]c12`, the Potency entry with CP211, in the test on CP215, with CP237, in the test on CP256, in the test with CP260 and in the test with CP262 was “inactive” each time. Also, the Potency entry in the test on CP268, in the test with CP269, in the test with CP286, in the test on CP291, with CP297 and with CP305 was “inactive” each time. For the same compound, in the test with CP315, the Potency entry was “inactive”. Besides, the Potency with CP247 is 6.31 µM (active). In addition, the outcome in the test on CP266 was inactive.

(Values after PubChem BioAssay (NCATS).)
